Measured values as given in article PMC5540273 (PLoS ONE, 2017).

test system: CHEK2; details: concentration: 1 μM,replicates: in singlicate; n = 1
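Note: KINOMEscan kinase panel screen.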

Structure (SMILES) | %Inh [%]
COC(=O)Nc1nc2cc(Oc3ccc(NC(=O)Nc4cc(C(F)(F)F)ccc4Cl)cc3)ccc2[nH]1.Cl [GW697465] | 41
O=C(Nc1n[nH]c2cc(-c3ccco3)ccc12)C1CC1 [SB-737447] | 16
Cc1cccc2c(-c3ccncc3)c(-c3ccc(F)cc3)nn12.Cl [GW461487] | 0
CN1CCN(CCNc2nc3cc(Oc4ccc(NC(=O)Nc5cc(C(F)(F)F)ccc5F)cc4)ccc3[nH]2)CC1.Cl.Cl [GW768504] | 3
c1ccc(Oc2ccc(Nc3ccnc4ccc(-c5ccccn5)cc34)cc2)cc1 [GW407034] | 0
CC(=O)Nc1nc2cnc(Nc3cc(NC(=O)c4cccc(CC(C)(C)C#N)c4)ccc3C)nc2s1 | 28
O=C(NCC1CC1)c1ccc(-c2cc(C(=O)NC3CC3)ccc2F)cc1 [GW810445] | 0
Cc1ccc(CC(=O)N2CCc3cc(-c4cn(C)c5ncnc(N)c45)ccc32)cc1 [GSK2634758] | 17
CSc1nccc(-c2c(-c3ccc(F)cc3)ncn2CCCN2CCOCC2)n1.Cl [SB-217146] | 0
O=C(Nc1ccccc1)c1cccc(Oc2ccc3nccn3n2)c1 | 0
COc1cccc(C2=C(Nc3cccc(Cl)c3)C(=O)NC2=O)c1 [SB-341556] | 0
Cn1ccc2ncnc(Oc3ccc(NC(=O)Nc4cccc(C(F)(F)F)c4)c(Cl)c3)c21 | 0
Cc1ccn2nc(-c3ccc(F)cc3)c(-c3ccncc3)c2c1.Cl [GW457859] | 43
CCCC(=O)Nc1n[nH]c2ncccc12 [SB-601436] | 0
Cn1ccc2ncnc(Oc3ccc(NC(=O)Nc4cccc(C(F)(F)F)c4)c(F)c3)c21 | 1
C[C@@H]1CNc2c(sc3ccc4nc(-c5ccc(O)cc5)ccc4c23)C(=O)N1 | 54
N#Cc1cccc(C(=O)NC2CCN(c3ccnc(Nc4ccc(F)cc4)n3)C2)c1 (stereo not shown) [GSK1379708] | 0
Nc1nccc(-c2ccc3c(N)n[nH]c3c2)n1 [GSK1034945] | 58
COc1cccc(CNC(=O)NC2CCN(c3ccnc(Nc4cc(OC)c(OC)c(OC)c4)n3)C2)c1 (stereo not shown) [GSK1379765] | 14

Structure (SMILES) | %Inh [%]
COc1cc2c(Nc3ccc(NC(=O)c4ccccc4)cc3)ncnc2cc1OCCCN1CCOCC1 [GSK301329] | 58
CC(=O)Nc1ccc(-c2cc3ncnc(SCC(=O)O)c3s2)cc1 | 26
CCn1c(-c2nonc2N)nc2cncc(Br)c21 [SB-738004] | 41
CCOC(=O)N1CCC(n2cnc(-c3ccc(F)cc3)c2-c2ccnc(N)n2)CC1 [SB-219952] | 2
NC(=O)Nc1sc(-c2ccc(F)cc2)cc1C(N)=O [GW789449] | 69
COc1cc2ncn(-c3cc(OCC4CCCCC4)c(C(N)=O)s3)c2cc1OC [GSK204559] | 0
Cl.Cl.NC[C@H](CC1CCCCC1)NC(=O)c1ccc(-c2ccnc3[nH]ccc23)s1 [GSK1581428] | 27
Cc1n[nH]c2cc(Nc3ccnc(Nc4cccc(CN5CCOCC5)c4)n3)ccc12 [GW682569] | 27
Cc1ccc(Nc2ccnc(Nc3ccc4c(c3)CS(=O)(=O)C4)n2)cc1O.Cl [GW579362] | 14
Cc1ccc2c(-c3ccnc(Nc4ccc(C(F)(F)F)cc4)n3)cnn2n1 [GW819776] | 0
CS(=O)(=O)c1cccc(CNc2nc(Nc3ccc4c(c3)[C@@H]3C[C@@H]4CNC3=O)ncc2C(F)(F)F)c1 | 17
Cl.c1ccc(Oc2ccc(Nc3ccnc4cc(-c5ccc(CN6CCNCC6)o5)ccc34)cc2)nc1 [GW567142] | 82
CN(c1ccc2c(c1)nc(NCc1ccc(F)cc1)n2C)c1ccnc(Nc2ccc(CS(C)(=O)=O)cc2)n1.Cl [GW813244] | 0
CS(=O)c1ccc(-c2coc3ccc(-c4n[nH]c(=O)o4)cc23)cc1 (stereo not shown) | 42
Cn1ccc2ncnc(Oc3ccc(NC(=O)Nc4ccnc(C(F)(F)F)c4)c(Cl)c3)c21 | 2
C[C@@H]1CCN(C(=O)N2CCCC2)C[C@@H]1N(C)c1ncnc2[nH]ccc12 | 0
CCn1c(-c2nonc2N)nc2cncc(CNC3CCNCC3)c21.Cl [SB-747651] | 0
Cc1cccc(-c2nc(Nc3ccncc3)c3sccc3n2)n1 [GW869641] | 0
